Screening data: PubChem BioAssay, Broad Institute
Compounds with a hit are over-represented: about 0.32% of the library has one in this group of screens.
BioA inh – blocks M. tuberculosis BioA enzyme activity; AID 602481; purified M. tuberculosis BioA enzyme, plate reader; inhibition, % at 9.99 µM; 360,000 tested, 0.096% active; in the data active means inhibition above about 40%
TcdB inh – inhibitors of Clostridioides difficile toxin B glycohydrolase. TcdB glycohydrolase enzymatic assay, plate reader. inhibition, % at 9.99 µM. 350,000 tested, 0.24% active. AID 652162; in the data active means inhibition above about 10%
Y pestis TopoI – Y. pestis Topo-I inhibition via cleavage products | Y. pestis Topo-I cleavage product accumulation, plate reader | activity, % at 10 µM | 360,000 tested, 0.064% active; in the data active means activity above about 50%, passing the limit was not always enough
An asterisk follows results filed as active; . = no result shown; ! = not confirmed by another sample.

SMILES	BioA inh	TcdB inh	Y pestis TopoI
CN(C)c1ccc(NC(N)=S)cc1	.	-34.3	1.4
COc1ccc(OC)c(C2NC(=O)NC(C)=C2C(=O)OC2CCCCC2)c1 (stereo not drawn)	-1.4	1.1	2.5
CCCNC(=O)c1ccc2c(=O)c(O)c(-c3ccc(Cl)c([N+](=O)[O-])c3)[nH]c2c1	0.6	0.7	2.0
COc1ccc(/C=N/n2c(-c3cc(C)[nH]n3)n[nH]c2=S)cc1OC	-1.9	10.7*	2.2
C/C=C/c1ccc([C@@H]2[C@@H](CO)N(C(=O)C3CC3)[C@H]2CN(C)C(=O)CC2CC2)cc1	1.5	.	.
C[C@H]1CCCCO[C@@H](CN(C)C(=O)c2ccncc2)[C@@H](C)CN([C@@H](C)CO)C(=O)c2cc(NS(=O)(=O)c3ccccc3)ccc2O1	-2.1	0.2	.
Cc1c(CCCC(=O)O)sc(N)c1C(=O)c1cccc(C(F)(F)F)c1	-0.4	10.8*	-8.4
COCCNC(=O)c1cc2c(c(-c3cccc(C#CCN(C)C)c3)n1)[C@H](CCO)N(S(=O)C(C)(C)C)C2 (stereo partly drawn)	-1.9	10.1*	.
COc1ccc(/C=N\NC(=O)CCN2CCN(c3ccccc3)CC2)cc1OC	-0.4	.	-0.2
CC(C)OC(=O)N(C)C[C@@H]1OCc2ccccc2-c2ccccc2C(=O)N([C@@H](C)CO)C[C@@H]1C	0.9	-0.3	.
CNC(=O)C[C@@H]1CC[C@@H]2[C@H](COC[C@@H](O)CN2Cc2ccc(Cl)c(Cl)c2)O1	2.7	.	.
O=C(c1cc(Br)c(Br)s1)N1CCN(C/C=C/c2ccccc2)CC1	-2.5	.	58.0*
C[C@@H]1CN([C@H](C)CO)C(=O)c2cc(C#CC3CCCC3)cnc2O[C@@H]1CN(C)Cc1ccncc1	-0.6	-1.4	.
C[C@H]1CN([C@@H](C)CO)C(=O)CCCn2nncc2CO[C@@H]1CN(C)S(=O)(=O)c1ccc(C#N)cc1	.	-0.6	.
CNC[C@H]1Oc2c(NS(=O)(=O)c3cccs3)cccc2C(=O)N([C@@H](C)CO)C[C@@H]1C	-0.8	-0.8	.
CCCCn1c(CN2CCN(C(=O)c3ccco3)CC2)nc2c1c(=O)n(C)c(=O)n2C	1.2	10.3*	-1.6
CC12CCC(=O)N1C(C(=O)Oc1cccc(F)c1)CS2 (stereo not drawn)	0.2	1.3	2.9
CCOC(=O)N1CCN(C(=S)NC(=O)c2ccc(F)c(F)c2)CC1	.	11.5*	1.8
Cc1cc(C)cc(N2C(=O)NC(=O)/C(=C\c3cccn3-c3ccccc3)C2=O)c1	.	.	53.2*
C[C@H](CO)N1C[C@H](C)[C@@H](CN(C)S(=O)(=O)c2cccs2)Oc2c(NS(C)(=O)=O)cccc2C1=O	-1.5	0.0	.
COc1ccc(NC(=O)c2cc(C)nc3ccccc23)c(OC)c1	.	12.0*	-11.4
CC(C)c1csc(CN2CCN(Cc3ccc(F)c(F)c3)C(CCO)C2)n1 (stereo not drawn)	.	0.9	8.1
C[C@@H]1CCCCO[C@@H](CN(C)Cc2ccc(C(=O)O)cc2)[C@H](C)CN([C@H](C)CO)C(=O)c2cc(NS(=O)(=O)c3ccc(Cl)cc3)ccc2O1	0.7	-0.5	.
CC(C)(C)[S@](=O)N1Cc2cc(C(=O)NCc3ccc4c(c3)OCO4)nc(-c3cccc(-c4ccncc4)c3)c2[C@@H]1CCO	2.7	-0.1	.
Cc1ccc(N=C2NC(=O)CS2)cc1	-0.2	.	-2.1
SMILES	BioA inh	TcdB inh	Y pestis TopoI
COc1cccc(N2CC(C(=O)N3CCC4(CC3)CC(=O)c3ccccc3O4)CC2=O)c1 (stereo not drawn)	14.3	2.4	217.2*
Cc1c(CNC(=O)c2c([N+](=O)[O-])cnn2C)cnn1C	1.6	23.7*	0.6
CCN(C(=O)COC(=O)c1cccnc1SC)C1CCCCC1	-0.4	14.7*	4.5
Fc1ccc(/C=C\c2nccc3c2[nH]c2ccccc23)cc1	1.3	11.5*	-16.6
NC(=O)NC(=O)Nc1ccccc1Cl	-0.6	.	8.7
O=C(C[C@H]1CC[C@@H]2[C@H](COC[C@@H](O)CN2S(=O)(=O)c2ccccc2F)O1)NCc1ccccc1Cl	0.9	-0.9	.
COc1cccc(S(=O)(=O)N[C@H]2C=C[C@H](CC(=O)NCc3ccccc3)O[C@@H]2CO)c1	-1.1	-0.7	.
CO[C@@H]1CN(C)C(=O)c2cc(NS(=O)(=O)c3ccccc3C)ccc2OC[C@H](C)N(C)C[C@@H]1C	1.2	0.7	.
O=C(C[C@H]1C=C[C@@H](NC(=O)c2ccncc2)[C@H](CO)O1)Nc1ccc(-c2ccccc2)cc1	-0.4	1.0	.
O=C(COc1c(Br)cc(Br)c2cccnc12)N1CCCCC1	.	1.7	12.0
COc1ccc(-c2ccc3c(c2)[C@H]2[C@H](CCN2C(=O)C2CCCC2)[C@H](CO)N3C)cc1	.	-1.4	.
CN(C)c1ccc(Cl)c(NC(N)=S)c1	0.3	27.3*	-6.4
COc1ccccc1C1NC(=O)NC(C)=C1C(=O)OC1CCCCC1 (stereo not drawn)	2.1	10.5*	3.5
Cc1cc(N2CCCC2=O)cc(C)c1S(=O)(=O)Nc1c(C)nn(C)c1C	1.6	42.3*	-4.3
COc1ccc(CNC(=O)C[C@@H]2CC[C@@H](NC(=O)c3ccc4c(c3)OCO4)[C@@H](CO)O2)cc1	-1.9	-0.2	.
O=c1c(OC2OC(CO)C(O)C(O)C2O)c(-c2ccc(O)c(O)c2)oc2cc(O)cc(O)c12 (stereo not drawn)	-0.5	14.1*	0.3
C/C=C/c1ccc([C@@H]2[C@@H](CO)N(C(C)=O)C23CN(C(=O)c2ccncc2)C3)cc1	.	-2.2	.
CCN(CC)CC(=O)Nc1cc(N(C)C)nc2ccccc12	-0.1	3.9	0.0
N#C[C@@H]1[C@H](c2ccccc2C2=CCCC2)[C@@H](CO)N1C(=O)C1CC1	.	0.1	.
Cc1ccc(C(=O)c2sc3c(c2N)c(=O)[nH]c(=O)n3CCc2ccccc2)cc1	.	.	160.4*
CCN(C(=O)COC(=O)c1cccnc1SC)C1CCS(=O)(=O)C1 (stereo not drawn)	-0.7	0.0	-1.8
COc1ccccc1NC(=O)N(C)C[C@H]1Oc2ncc(Br)cc2C(=O)N([C@@H](C)CO)C[C@@H]1C	2.6	0.7	.
COc1ccc2c3c([nH]c2c1)[C@H](CO)N(S(C)(=O)=O)CC31CCN(C(=O)Cc2cccnc2)CC1	.	0.0	.
CC(C)(C)OC(=O)NCCCCCc1nnc(SCc2cccc(F)c2)o1	.	0.8	23.3
CC(Nc1ccc(S(=O)(=O)N2CCN(C)CC2)cc1[N+](=O)[O-])c1ccccc1 (stereo not drawn)	0.6	2.0	26.9
Cc1cccc[n+]1CC(=O)/C=C1\N(C)c2ccccc2C1(C)C	-2.9	0.3	-3.6
COc1ccc(N2C(=O)c3[nH]nc(-c4ccccc4)c3C2c2ccc(F)cc2)cc1 (stereo not drawn)	.	1.5	.
CCOC(=O)c1[nH]nc(-c2c(O)cc(C)cc2O)c1-c1csc(C)n1	-4.5	.	-6.0
Cc1ccccc1-n1c(C)n[nH]c1=S	-0.8	0.7	-4.5
